Laboratory results from PubChem BioAssay (EPA / NIEHS).
Values joined by “and” are separate entries in the source; they are usually repeats but may differ in a detail not shown here. Identical values can stand only once. Where a structure was tested more than once in an assay, its records may differ in their call. Active and inactive are the calls of the source. How the source made its calls: active means hit-call score of the fitted dose curve at least 0.9, where 1 is the maximum; inactive means score below 0.9.

Assay: ATG_ISRE_CIS: Attagene CIS-FACTORIAL HepG2 Assay for human Interferon Regulatory Factor 1 (IRF1) binding to an Interferon-Stimulated Response Element (ISRE) (AID 2282948)
Conditions: HepG2 ISRE cis-reporter (Attagene), mRNA transcription readout; actives raise or lower the signal
Method: ATG_CIS is a cell-based, multiplexed-readout assay that uses HepG2, a human liver cell line, with measurements taken at 24 hours after chemical dosing in a 24-well plate.ATG_ISRE_CIS is one of 52 assay component(s) measured or calculated from the ATG_CIS assay. It is designed to make measurements of mRNA induction, a form of inducible reporter, as detected with fluorescence intensity signals by Reverse transcription polymerase chain reaction (RT-PCR) and Capillary electrophoresis technology.Data from the assay component ATG_ISRE_CIS was analyzed into 1 assay endpoint. This assay endpoint, ATG_ISRE_CIS, was analyzed with bidirectional fitting relative to DMSO as the negative control and baseline of activity. Using a type of inducible reporter, measures of mRNA for gain or loss-of-signal activity can be used to understand the reporter gene at the transcription factor-level as they relate to the gene IRF1. Furthermore, this assay endpoint can be referred to as a primary readout, because this assay has produced multiple assay endpoints where this one serves a reporter gene function. To generalize the intended target to other relatable targets, this assay endpoint is annotated to the dna binding intended target family, where the subfamily is interferon regulatory factors.
Human liver HepG2 cells are transiently transfected with multiple reporter transcription units (MRTUs) in 6-well plates using FuGene 6 reagent (Roche; 3 ml FuGene/1 mg DNA). The MRTU constructs are regulated by a cis-regulating element (promoter). […] A major difference between the CIS and TRANS system is that in CIS activities of endogenous TFs are measured, whereas the TRANS assay evaluates changes in activities of exogenous, chimeric NR-Gal4 proteins. […] At the end of 24 hour incubation, total RNA was isolated using TriZol reagent (Invitrogen). The isolated RNA is then reverse-transcribed using oligo(dT) primer and Mo-MLV reverse transcriptase (Invitrogen) with DNAse I (Ambion) treatment for 30 min. The one-tenth of the produced cDNA was amplified by PCR using Taq DNA polymerase (Invitrogen) and two reporter sequence-specific primers. The PCR products were fluorescently labeled by primer extension with 6-arboxyfluorescein (6-FAM) 5'-labeled reporter sequence-specific primer (2 min at 95 C, 20 s at 68 C and 10 min at 72 C) and these products were digested with 5U of HpaI (New England Biolabs) for 2h at 37 C. The fragments were purified using Qiaquick PCR columns (Qiagen), analyzed on an ABI 3130xL genetic analyzer (Applied Biosystems) with peak positions identified by using a set of X-rhodamine (ROX)-labeled MapMarker1000 molecular weight standards (BioVentures). The raw capillary electrophoresis data was processed using Attagraph software (Attagene).
With NC(=O)N1c2ccccc2C=Cc2ccccc21 the outcome was “inactive”. With CCN(CC)C(=S)SSC(=S)N(CC)CC the AC50 was 81.3 µM (active). In the case of Cc1cccc(O)c1C, the outcome is reported as “inactive”. In the case of O=S(=O)(O)CCC(F)(F)C(F)(F)C(F)(F)C(F)(F)C(F)(F)C(F)(F)F, the outcome is reported as “inactive”. For c1ccc(C(O[C@@H]2CCCN(CCc3ccc4c(c3)OCO4)C2)c2ccccc2)cc1, the outcome was “inactive”. For CCCCCCCCCCCCCCO, the outcome was “inactive”. For CCCCN1C(=O)[C@@H]([C@H](O)C2CCCCC2)NC(=O)C12CCN(Cc1ccc(Oc3ccc(C(=O)O)cc3)cc1)CC2, the AC50 was 93.5 µM (active). With NC(N)=O the outcome was “inactive”. With CCCCOC(=O)c1ccccc1 the outcome was “inactive”. In the case of C=CCc1cc(S(=O)(=O)c2ccc(O)c(CC=C)c2)ccc1O, the outcome is reported as “inactive”. With CCCCCCCCN(C)C the outcome was “inactive”. With CCCc1ccccc1 the outcome was “inactive”. For FC(F)=C(F)C(F)(F)C(F)(F)C(F)(F)C(F)(F)C(F)(F)C(F)(F)F, the outcome was “inactive”. For c1ccc2cc3ccccc3cc2c1, the outcome was “inactive”. In the case of OCC(CO)(CO)CO, the outcome is reported as “inactive”. For O=C1CN(N=Cc2ccc([N+](=O)[O-])o2)C(=O)N1, the outcome was “inactive”. In the case of OC(Cn1cncn1)(Cn1cncn1)c1ccc(F)cc1F, the outcome is reported as “inactive”. In the case of NNC(=O)c1ccncc1, the outcome is reported as “inactive”. With FC(F)C(F)(F)COCC1CO1 (stereo not given) the outcome was “inactive”. With CCCCCCCCCCCCCCCCOS(=O)(=O)O the AC50 was 22.8 µM (active). With OC[C@H]1O[C@@](CO)(O[C@H]2O[C@H](CO)[C@@H](O)[C@H](O)[C@H]2O)[C@@H](O)[C@@H]1O the outcome was “inactive”. For CC(C)CC(C)O (stereo not given), the outcome was “inactive”. With CC(C)CCCCCCOC(=O)C1CCCCC1C(=O)OCCCCCCC(C)C (stereo not given) the outcome was “inactive”. In the case of Nc1ccn([C@@H]2O[C@H](CO)[C@@H](O)[C@@H]2O)c(=O)n1, the outcome is reported as “inactive”. With OC[C@H]1O[C@@H]2O[C@H]3[C@H](O)[C@@H](O)[C@@H](O[C@H]4[C@H](O)[C@@H](O)[C@@H](O[C@H]5[C@H](O)[C@@H](O)[C@@H](O[C@H]6[C@H](O)[C@@H](O)[C@@H](O[C@H]7[C@H](O)[C@@H](O)[C@@H](O[C@H]1[C@H](O)[C@H]2O)O[C@@H]7CO)O[C@@H]6CO)O[C@@H]5CO)O[C@@H]4CO)O[C@@H]3CO the outcome was “inactive”. For O=C(O)CO, the outcome was “inactive”. With O=S(=O)(O)c1ccc(N=Nc2c(O)ccc3cc(S(=O)(=O)O)ccc23)cc1 the outcome was “inactive”. With CCCCCCOC(=O)CC(CC(=O)OCCCCCC)(OC(=O)CCC)C(=O)OCCCCCC the outcome was “inactive”. In the case of OCc1c[nH]c2ccccc12, the AC50 is reported as 27.1 µM (active) and 140 µM (active) and 32.2 µM (active) and the outcome is reported as “inactive”. For COS(C)(=O)=O, the outcome was “inactive”. In the case of CC[C@H](C)C(=O)O[C@H]1C[C@H](O)C=C2C=C[C@H](C)[C@H](CC[C@@H](O)C[C@@H](O)CC(=O)O)[C@H]21, the outcome is reported as “inactive”. With C[Si](C)(C)C(F)(F)C(F)(F)C(F)(F)F the outcome was “inactive”. With Cc1ccc(S(=O)(=O)NC(=O)NN2CCCCCC2)cc1 the outcome was “inactive”. With S=P(N1CC1)(N1CC1)N1CC1 the outcome was “inactive”. For OC(O)(C(F)C(O)(O)C(F)(F)F)C(F)(F)F, the AC50 was 27.8 µM (active) and 9.44 µM (active). For CCCCCCCC/C=C\CCCCCCCC(=O)OC[C@@H](O)[C@H]1OC[C@H](O)[C@H]1O, the outcome was “inactive”. For CCOC(N)=O, the outcome was “inactive”. In the case of Cn1cc[nH]c1=S, the outcome is reported as “inactive”. With O=C(N[C@H](CO)[C@H](O)c1ccc([N+](=O)[O-])cc1)C(Cl)Cl the outcome was “inactive”.
